Compound activity deposited in PubChem BioAssay by several laboratories.
Bim-Mcl-1 = human Bim-Mcl-1 interaction inhibition; 190,000 compounds, 0.1% hits; Bead-based flow cytometry, Bim peptide-Mcl-1 binding; inhibition, % at 10 µM; in the data active means inhibition above about 40%;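 further: 0% = no compound tracer wells and 100% = peptide blocker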
Target sequence (Q07820 whole entry, looked up): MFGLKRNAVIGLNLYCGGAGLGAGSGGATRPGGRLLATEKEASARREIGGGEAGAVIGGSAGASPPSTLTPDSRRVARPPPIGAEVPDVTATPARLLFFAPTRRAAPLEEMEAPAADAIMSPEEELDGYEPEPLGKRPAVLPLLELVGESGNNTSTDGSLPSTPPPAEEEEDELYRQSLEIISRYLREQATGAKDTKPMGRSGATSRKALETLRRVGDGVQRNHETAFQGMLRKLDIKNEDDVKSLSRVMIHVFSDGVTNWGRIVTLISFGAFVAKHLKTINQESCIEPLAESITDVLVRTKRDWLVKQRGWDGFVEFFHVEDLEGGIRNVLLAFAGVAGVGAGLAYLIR
Mcl1 Noxa PPI = Mcl-1/Noxa interaction inhibition. inhibition, % at 21.7 µM. 220,000 compounds, 1.5% hits. TR-FRET Mcl-1/Noxa peptide binding, 2 h. Q07820;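 active means compounds that cut the protein-peptide binding signal by more than 50% relative to plate controls in a single-dose test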;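 further: His-tagged Mcl-1 with rhodamine Noxa BH3 peptide and terbium anti-His antibody; 0% = Mcl-1 plus Noxa peptide wells and 100% = peptide-only wells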
TNF death inh = TNF-alpha cell death inhibition in Jurkat FADD-/- cells; Jurkat FADD-/- TNF necroptosis rescue, ATP luminescence, 24 h; 0 = TNF only, 100 = no-TNF cells; activation (protection from cell death), % at 10 µM; 220,000 compounds, 0.068% hits; AID 463075;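 active means activation, meaning protection from cell death, of at least 50% relative to plate controls; inactive means activation below 50%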;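 further: necroptosis triggered by 40 ng/mL TNF-alpha added together with compound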
m-calpain inh = inhibitors of pig calpain II. purified calpain II, fluorogenic peptide substrate, 30 min. inhibition, % at 16 µM. 220,000 compounds, 0.37% hits;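 active means inhibition above about 50%, limit read from the data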
L929 necroptosis = blocks zVAD induced death of L929 cells. L929 zVAD necroptosis rescue, ATP luminescence, 24 h; with zVAD 60 µM. viability rescue, % at 10 µM. 220,000 compounds, 0.38% hits. AID 1377;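 active means activation, scaled between plate controls, above about 75%, limit read from the data; inactive means activation under that limit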;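 further: 0% = zVAD with DMSO and 100% = DMSO alone without zVAD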
Mcl1-Bid inh = Mcl-1/Bid interaction inhibition; TR-FRET Mcl-1/Bid-Dy647 peptide binding, 1536-well; inhibition, % at 21.7 µM; 220,000 compounds, 0.97% hits;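 active means compounds that cut the binding signal by more than half at the single screening dose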;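 further: His-tagged Mcl-1 with europium anti-His antibody binding Bid BH3 peptide; 0% = Mcl-1 plus peptide wells and 100% = peptide-only wells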
Active calls of the source: *; / = no result shown. Only some compounds are listed: those with a hit (about 2.8% of all), similar ones and a draw of the others.

SMILES	Bim-Mcl-1	Mcl1 Noxa PPI	TNF death inh	m-calpain inh	L929 necroptosis	Mcl1-Bid inh
N#CCCS(=O)(=O)c1nnnn1-c1ccccc1	/	/	-11	/	0	/
COC(=O)C1=C(C)N(C)C(=O)NC1c1cc2c(cc1[N+](=O)[O-])OCO2 (centres undefined)	0	52*	0	-73	2	-23
CN=c1scc(-c2ccco2)n1/N=C/c1ccc(O)c(O)c1	-1	73*	-9	-113	62	-40
CC(/C=C/c1ccco1)=N\NC(=O)CNc1cccc(C)c1	-2	21	-1	-94	0	-85
N=c1c2c3c(sc2ncn1Nc1ccccc1)CCC3	/	-2	1	-4	0	-10
COc1ccc2c(-c3cc4ccc(OCc5ccc(F)cc5)cc4oc3=O)cc(=O)oc2c1	0	-2	2	0	1	56*
COC(=O)c1cc(=O)n(Cc2ccc(F)cc2)c(=Nc2ccccc2)s1	/	52*	-8	13	0	-21
Cc1cc([N+](=O)[O-])nn1CC(=O)N/N=C/c1ccc(O)cc1O	/	-59	-15	-17	2	-67
Cc1cc2nc(-c3ccc(SCC(=O)N4CCN(C(=O)c5ccco5)CC4)nc3)[nH]c2cc1C	1	71*	-15	-455	-1	-31
O=C(OCn1ncc(Br)c(Br)c1=O)c1ccccc1Cl	0	13	-14	-49	44	0
CCc1ccc(S(=O)(=O)NCc2cn3c(C)csc3n2)s1	-10	21	0	100*	1	-6
CCOC(=O)c1c(CS(=O)(=O)c2ccccc2)n(C)c2cc(Br)c(O)c(CN(C)C)c12	0	62*	1	30	0	-26
C=C(C)C(=O)Nc1cccc(C2=NOC3(C2)C[C@@H](C(N)=O)N(C(=O)/C=C/C=C/C)C3)c1 (some centres undefined)	/	97*	1	23	1	-55
Cc1cccc(N2CCN(S(=O)(=O)c3ccc4c(c3)n(C)c(=O)c(=O)n4C)CC2C)c1 (centres undefined)	-4	41	-1	1	0	56*
NS(=O)(=O)c1cc(C(=O)OCC(=O)Nc2ccc(Cl)cc2[N+](=O)[O-])ccc1Cl	0	23	0	-5	0	-19
COc1ccc(C(=O)Nc2ccc(S(=O)(=O)NC(C)(C)C)cc2)cc1[N+](=O)[O-]	0	6	-3	54*	-1	-1
Cc1nnc(Sc2cc(C(=O)NC3CC3)c3ccccc3n2)s1	/	0	4	-20	42	99*
O=[N+]([O-])c1cc(/C=N/n2cnnc2)ccc1N1CCCC1	1	9	-1	62*	0	46
O=C1CC(SCCO)C(=O)N1c1ccc(Oc2ccccc2)cc1 (centres undefined)	1	-6	-2	5	0	-37
C#CCOCCOCCOCCNc1nc(N2CCN(C(=O)Cn3cc(CCCN=C(N)N)nn3)CC2)nc(N2CCN(C(=O)Cn3cc(CCCN=C(N)N)nn3)CC2)n1	-1	42	3	0	7	58*
COc1ccc(-c2cc(C(F)(F)F)nc(SCC(=O)N3CCOCC3)n2)cc1OC	0	3	1	-72	-1	-4
COc1ccc([N+](=O)[O-])cc1NC(=S)NC(C)=O	3	15	0	0	1	-6
Cc1ccc2c(c1)-c1ccccc1S(=O)(=O)N2	/	/	0	/	0	/
CC(=O)N1c2ccccc2C2(O)N=C(C)SC12 (centres undefined)	-6	55*	-2	-2	2	-24
Cc1ccc(Cl)cc1N(Cc1ccc(C(=O)NCc2cccnc2)cc1)S(=O)(=O)c1ccccc1	-4	-4	-7	52*	0	1
SMILES	Bim-Mcl-1	Mcl1 Noxa PPI	TNF death inh	m-calpain inh	L929 necroptosis	Mcl1-Bid inh
Cc1ccc(C(=O)CN(C(=O)c2ccc(Cl)c(Cl)c2)N2C(=O)C3C4C=CC(C4)C3C2=O)cc1 (centres undefined)	-3	/	0	15	1	80*
O=C(CCN1CCN(CCO)CC1)Nc1ccc(OCc2ccccc2)cc1	-1	47	1	-27	0	55*
CCCn1c(O)c(C=Nc2ccccc2)sc1=S	-1	-8	2	-17	1	-67
COCCNc1nc(-c2cc(C)c(C)cc2C)cs1	0	0	0	-2	1	-40
Cc1ccc(S(=O)(=O)/N=C2/C=C(Sc3ncn[nH]3)C(=O)c3ccccc32)c(C)c1	11	94*	-9	28	3	26
O=C(COc1ccccc1[N+](=O)[O-])Nc1ccc(N2CCN(C(=O)c3cccs3)CC2)cc1	-5	18	-5	7	1	-25
NC(=S)N/N=C1\CCOc2ccc(F)cc21	/	-7	-11	31	-1	-67
CC(C)OCCCNc1ncc2c(n1)CC(c1ccccc1)CC2=O (centres undefined)	2	60*	-2	-19	0	-51
CC(=O)Nc1cccc(NC(=O)c2cc(-c3cccnc3)nc3ccc(Br)cc23)c1	-5	1	-16	-40	3	16
Cc1cc(C)c(NC(=O)COC(=O)Cc2ccsc2)c(C)c1	5	-6	1	62*	1	-7
CC1CCCCN1c1nnc(NC(=O)c2cc(-c3ccc(Br)cc3)on2)s1 (centres undefined)	1	24	2	-51	3	-26
C[C@]12CCC(O)CC1CCC1C2CC[C@]2(C)C(c3cc(C(F)(F)F)n[nH]3)CCC12 (some centres undefined)	/	6	0	-8	1	13
CCC1(O)CC(C(=O)OC)=NN1C(=O)c1ccccc1 (centres undefined)	-2	64*	0	6	0	-11
CC(=O)Nc1sc(N/N=C\c2ccc(O)cc2)nc1-c1cccs1	/	104*	-3	-24	2	-71
CC(C)c1nnc(NC(=O)Cc2cccs2)s1	-1	7	6	0	2	28
Nc1nonc1C(=O)NCCNS(=O)(=O)c1ccc(Br)cc1	-2	-14	-2	-31	0	-35
CCn1c(-c2cc(-c3cc(C)ccc3C)nc3ccccc23)n[nH]c1=S	-2	44	1	-21	/	43
CNC(=S)Nc1sc2c(c1C(=O)OC)CCC2	-2	75*	0	12	0	-114
COc1cc(NC(=S)N2CCN(c3ccccn3)CC2)cc(OC)c1	-15	-12	2	-9	1	-36
CCn1c(C)nc2cc(C(=O)N/N=C/c3ccc(O)c(O)c3O)ccc21	11	95*	0	-46	1	42
O=C1C=C(Nc2ccccc2)C(=O)c2ccccc21	32	17	-3	57*	5	38
O=C(O)c1ccc(NC2CC(=O)N(Cc3ccccc3)C2=O)cc1 (centres undefined)	0	-1	0	-6	2	-17
CCOC(=O)C1(CCCc2ccccc2)CCN(Cc2ccn[nH]2)CC1	-1	10	2	-25	-1	-25
